Hit rate of the full screen: of about 410,000 compounds, about 18,000 (4.4%) were called active. Roughly 7% stayed inconclusive and do not appear here. The sample holds actives, similar compounds and a random draw of the others, so the mix is not that of the screen. A number with no mark means an inactive call. Cut-off read from the data, not from the text of the source: active = activity change below about -60%; inconclusive = no clear call, values can overlap the other calls; inactive = above about -39%.
Assay: qHTS Assay for inhibitors of the human cytomegalovirus (HCMV)
Details: HFF cells, HCMV-luciferase reporter, 72 h; at 57.5 µM; active compounds read low
Method in brief: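 Steps: HFFs plated, 16 h 37C; compounds added; HCMV-luciferase added to MOI 1 PFU/cell; 72 h 37C; OneGlo reagent, 5 min room temperature; luminescence read, normalized to controls.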
% is set by controls: 0 for no effect and ±100 for the full control effect.

| SMILES | activity change, negative = inhibition |
| --- | --- |
| CN(CC(=O)Nc1ccccc1F)S(=O)(=O)c1ccc2c(c1)c(=O)n(C)c(=O)n2C | 3.4% |
| O=C(C1CCC1)N1CCc2cc(S(=O)(=O)NCc3cccnc3)ccc21 | -32% |
| COc1cc(Cl)c(C)cc1Nc1nnc(-n2nc(C)cc2C)c2ccccc12 | 16.8% |
| O=C1/C(=C/c2cccs2)CCC1C1CCCC1 (stereo not drawn) | -34.7% |
| COc1ccc(C(=O)N2CCN(c3ncccn3)CC2)cc1S(=O)(=O)N1CCOCC1 | 63% |
| Cc1cccc(N2CCN(c3c(CN4CCCC4)c(=O)oc4ccccc34)CC2)c1C | 21.8% |
| Cc1cc(-c2n[nH]c(=S)n2/N=C/C(Br)=C/c2ccccc2)n[nH]1 | -95% (active) |
| O=C(CCNS(=O)(=O)c1ccccc1C(F)(F)F)Nc1ccncc1 | 6.98% |
| CCc1cccc(C)c1Nc1c(-c2ccc(N(C)C)cc2)nc2ncccn12 | -14.5% |
| COc1cc(Nc2nc(-c3ccc(OC)c(OC)c3)nc3ccccc23)cc(OC)c1 | -33.1% |
| COc1ccccc1NS(=O)(=O)c1ccc(C)c(C(=O)NCC(c2ccco2)N(C)C)c1 (stereo not drawn) | -6.15% |
| O=C(N/N=C/c1ccc(Cl)c(Cl)c1)c1ccc2nc[nH]c2c1 | -65.6% (active) |
| O=C(NC1(C(F)(F)F)N=C(c2ccccc2)N(C2CCCCC2)C1=O)c1ccccc1F (stereo not drawn) | -18.3% |
| Cc1ccc(C(=O)Nc2ccc(OCc3cc(=O)n4c(C)csc4n3)cc2)cc1 | 13.5% |
| COc1ccccc1C(=O)NC(=S)NC12CC3CC(CC(C3)C1)C2 | -36.1% |
| C#CCOc1ccccc1/C=C1/C(=O)ON=C1C | 52.7% |
| CCCC1=Nc2cc(C(=O)NCc3ccco3)ccc2Sc2ccccc21 | -69.1% (active) |
| COC(=O)c1c(NC(=O)c2ccc(S(=O)(=O)N3CCOCC3)cc2)sc2c1CCN(C(C)C)C2 | -4.29% |
| COc1ccc2c(Cl)c(-c3nnco3)sc2c1 | -7.84% |
| Cc1ccc(CCNC(=O)Cn2c(-c3cccs3)cc3cc(F)ccc32)cc1 | -16.7% |
| Cc1ccc(NC(=S)N(CCCN2CCCC2)Cc2cccn2Cc2ccc(Cl)cc2)cc1 | -72% (active) |
| CSc1ccc(NC(=O)Cn2nnnc2-c2ccccc2F)cc1 | 13% |

| SMILES | activity change, negative = inhibition |
| --- | --- |
| CC(=O)Nc1ccc(S(=O)(=O)Nc2cc(C)cn(Cc3ccc(C)cc3)c2=O)cc1 | -7.02% |
| CCCN(CC(=O)Nc1ccccc1C)C(=O)c1ccc2[nH]c3c(c2c1)CC(C)CC3 (stereo not drawn) | -61.3% (active) |
| CC(C)c1nc2sc3c(c2c(=O)n1N)CC(C)(C)OC3 | -18.9% |
| COc1ccc2c(c1OC)C(=O)OC2Nc1nc(-c2ccccc2)cs1 (stereo not drawn) | -104% (active) |
| CC(=CCOc1ccc2ccc(=O)oc2c1)C1=CC(=O)C(C)(C)O1 | -76.5% (active) |
| COc1ccccc1C1C2=C(COC2=O)Nc2cc3c(cc21)OCO3 (stereo not drawn) | -87.9% (active) |
| CCCNC(=O)C1(C)CCN(Cc2ccc(Cl)c(Cl)c2)C1 (stereo not drawn) | -29% |
| COc1ccc(-c2nc3ccc(C(=O)NCc4ccc(C)cc4)cc3nc2-c2ccc(OC)cc2)cc1 | 13.2% |
| COc1ccc(NC(=O)CCCN2C(=O)C(c3ccccc3)Oc3cccnc32)cc1 (stereo not drawn) | 37.1% |
| Cc1cccc(-n2c(C)cc(/C=N\NC(=O)c3cccs3)c2C)c1 | -61.8% (active) |
| CCOc1ccccc1NC(=O)Cn1c2ncccc2c(=O)n1-c1ccc(C)c(C)c1 | -10.1% |
| O=C(CSc1nnc(-c2ccncc2)n1-c1ccccc1)Nc1ccc(Cl)c(Cl)c1 | -5.77% |
| Cc1ccc(CN(C(=O)c2ccccc2[N+](=O)[O-])c2ccccn2)cc1 | 3.28% |
| CC(C)(C)C1CCC(C(=O)Nc2cccnc2)CC1 (stereo not drawn) | -93.5% (active) |
| CCc1ccc(N2C(=O)CN(S(=O)(=O)CC)CC2(C)C(=O)NC2CCCCC2)cc1 (stereo not drawn) | 0% |
| Cc1c(Cl)c([N+](=O)[O-])nn1Cc1ccc(C(=O)N/N=C\c2cc(Cl)ccc2O)o1 | -93.7% (active) |
| Cn1c(=O)n(C)c(=O)n(CC(=O)N2CCCCC2)c1=O | 32.3% |
| CCCCN(CC)C(=O)c1c[nH]c2ccc(S(=O)(=O)Nc3cccc(OC)c3)cc2c1=O | 7.97% |
| O=C(c1cnn(-c2ccc(F)cc2)c1-n1cccc1)N1CCN(c2ccc(F)cc2)CC1 | -8.43% |
| CCc1ccccc1NC(=O)CN(C)C(=O)COc1ccc(C)nc1[N+](=O)[O-] | -24.2% |
| COC(=O)c1c(C)[nH]c(C(=O)/C=C/c2ccc(Cl)cc2)c1C | -85.4% (active) |
| CSc1nc2ccc(S(=O)(=O)N3CCc4ccccc43)cc2s1 | -81.9% (active) |

| SMILES | activity change, negative = inhibition |
| --- | --- |
| CC1CCc2sc(C(=O)N/N=C/C3CCCCC3)cc2C1 (stereo not drawn) | 13.4% |
| Cc1ccc(Oc2c(C(F)(F)F)oc3c(CN4CCCCC4)c(O)ccc3c2=O)cc1 | 13.5% |
| O=C(c1ccc(Br)cc1)N(Cc1cccs1)c1ccc(F)cc1 | -5.5% |
| O=C(Nc1c[nH]c(=O)[nH]c1=O)OCc1ccccc1 | 46% |
| CCOc1ccc(C(=O)c2cn(Cc3ccc(F)cc3)c3ccc(F)cc3c2=O)cc1 | -1.76% |
| FC(F)(F)c1nc(-c2ccccc2)ncc1-c1nnnn1-c1ccccc1 | -66.2% (active) |
| CC(C)c1nc(CNC(=O)CC2C(=O)NCCN2Cc2cccc(F)c2F)cs1 (stereo not drawn) | 12.4% |
| O=C(Nc1ccccc1N1CCCC1)c1ccc(F)c(S(=O)(=O)N2CCOCC2)c1 | -11.8% |
| CC(/C=C/c1ccccc1)=N\NC(=O)C1CC1(C)c1ccccc1 (stereo not drawn) | -62.3% (active) |
| Cc1ccc(NC(=O)CSc2nc3c([nH]c4ccccc43)c(=O)n2-c2ccccc2)cc1Cl | -24% |
| O=C(NCCc1csc(-c2ccc(C(F)(F)F)cc2)n1)C(=O)Nc1ccc(F)c(Cl)c1 | -16.3% |
| CC(Sc1ccc(S(=O)(=O)N2CCN(C)CC2)cn1)C(=O)NC1CCCC(C)C1C (stereo not drawn) | -4.06% |
| Cc1coc(C)c1C(=O)CC1(O)C(=O)N(C)c2ccc(Cl)cc21 (stereo not drawn) | 0% |
| CCCS(=O)(=O)NC(=O)C1(C)CCCN(C(=O)c2cc(C)on2)C1 (stereo not drawn) | 32.5% |
| CC(=O)Nc1c2c(nn1-c1ccc(C)cc1C)CS(=O)C2 (stereo not drawn) | 0% |
| Cc1cc(NC(=O)CSc2ncc(C(=O)Nc3ccc(Cl)cc3)c(=O)n2C)no1 | 7.76% |
| CC(=O)c1ccc(NC(=O)c2nc(-c3ccc(C)cc3)n3c2CCCCC3)cc1 | -8.98% |
| CCCCCC1CCC(c2nnc(SCC(C)=O)o2)CC1 (stereo not drawn) | -99.8% (active) |
| COC(=O)c1c(-c2ccsc2)oc2ccc(-c3cc(OC)c(OC)c(OC)c3)cc12 | 8.37% |
| COc1cc(NS(=O)(=O)c2cccs2)cc(OC)c1 | 16.4% |
| COc1ccccc1C(=O)COC(=O)COc1ccc(C#N)cc1 | -31.6% |
| Cc1ccccc1OCCC(=O)OCC(=O)NC(C)c1ccccc1 (stereo not drawn) | 145% |

| SMILES | activity change, negative = inhibition |
| --- | --- |
| COc1ccc(-n2nnc(-c3nsc(NC(=O)c4ccc(C)c(C)c4)n3)c2C)cc1Cl | -9.03% |
| O=C(CCN1CCCO1)N1CCCC(N2CCN(c3cccc(C(F)(F)F)c3)CC2)C1 (stereo not drawn) | 69.3% |
| COC(C(=O)NCc1ccccc1C)c1ccccc1 (stereo not drawn) | -7.11% |
| CCOC(=O)C1CCN(C(=O)COc2cccc3ccccc23)CC1 | -33.6% |
| COc1ccc(N2CCN(C(=O)[C@@H](NC(=O)c3cc(OC)cc(OC)c3)C(C)C)CC2)cc1 | -2.95% |
| Cc1ccc(S(=O)(=O)N(C)CC(=O)N2CCc3ccccc32)cc1 | -22.7% |
| COc1ccc(NC(=O)CCCc2nnc3n(CCC(C)C)c(=O)c4sccc4n23)c(OC)c1 | 12.6% |
| CCc1ccc(Nc2nn3c(=O)c4cc5c(cc4nc3s2)OCO5)cc1 | 9.55% |
| COc1ccc(Cn2c(C(=O)O)c(CNCc3cccc(OC)c3)c3ccc(C)cc32)cc1 | -106% (active) |
| COc1cc(C2C(C(=O)OCCC#N)=C(C)NC3=C2S(=O)(=O)c2ccccc23)cc(OC)c1OC (stereo not drawn) | 2.51% |
| CCN1CCN(Cc2nc3c(c(=O)n(C)c(=O)n3C)n2CC(=O)c2ccccc2)CC1 | -5.14% |
| Cc1noc(C)c1CSCC(=O)N(CCC(C)C)c1c(N)n(Cc2ccccc2)c(=O)[nH]c1=O | 4.61% |
| CC(C)c1ccc(NC(=O)CN(C)S(=O)(=O)c2ccc3c(c2)c(=O)n(C)c(=O)n3C)cc1 | -106% (active) |
| CC(=O)Oc1cc2c(C(=O)NCCN3CCOCC3)c(C)oc2c2ccccc12 | 55.4% |
| COc1ccccc1/C=C/c1nc(C#N)c(NC(C)c2ccccc2)o1 (stereo not drawn) | 81.4% |
| CCOC(=O)c1ccc(COC(=O)c2cc(=O)[nH]c3ccccc23)o1 | -5.78% |
| Cc1ccc(S(=O)(=O)NCC(=O)OCC(=O)N2CCc3ccccc32)cc1 | -5.73% |
| COc1ccc(C)cc1N(CC(=O)NC(C)c1ccccc1)S(C)(=O)=O (stereo not drawn) | -5.84% |
| O=C(CN1CCN(S(=O)(=O)c2ccc3ccccc3c2)CC1)NC(=O)NC1CCCCC1 | -4.61% |
| O=C(CCNc1n[nH]c(=O)[nH]c1=O)N/N=C\c1ccc(Br)cc1 | 0% |
| CCOc1ccc(NC(=O)c2cnn(-c3ccccc3)c2-n2cccc2)cc1 | -19.9% |
| Cc1nc2ccccc2nc(=O)c1NNc1ccc([N+](=O)[O-])cc1 | 4.07% |
